ERG-DNA inh – qHTS for Small Molecule Inhibitors of the ERG Ets/DNA interaction | Transcriptional regulator ERG (Homo sapiens), P11308 | fluorescence polarization, His-ERG Ets domain / labelled DNA | Potency, µM (doses to about 76.9 µM), most hits filed as inhibitors | 0.028% of 370,000 active | AID 624246, 2012; active means well fitted inhibition curve with a large enough effect in the polarisation, with a control signal flat; inconclusive means small, poorly fitted or top-dose-only effect, or effect the other way, or a change in a side signal; inactive means no such curve, though single readings can be large or run the other way; the % refers to the polarisation;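 further: polarization taken with two DNA probes labelled with fluorescein and Texas red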
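His-tagged ERG Ets domain (1 uM in the protein solution; 300mM KCl, 50mM Tris-HCl, 1mM EDTA, 1mM DTT, pH 7.5) received compound, then a probe mix of 5 nM fluorescein-DNA and 100nM Texas-615-DNA. Fluorescence polarization was read for both dyes.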
Chronic BCR inh – qHTS Assay to Find Inhibitors of Chronic Active B-Cell Receptor Signaling; 0.05% of 340,000 active; ABC-DLBCL IkBa-CBG/CBR reporter, luminescence ratio, 4 h; Potency, µM (doses to about 46.1 µM), actives largely listed as inhibitors; active means well fitted inhibition curve with a large enough effect in the signal ratio, with a control signal flat, not every such curve was filed as active; inconclusive means small, poorly fitted or top-dose-only effect, or effect the other way, or a change in a side signal; the % refers to the signal ratio
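Concentration-response series (up to 46 uM) were applied to TMD8 dual-reporter cells for 4 h at 37C with doxycycline. Green/red ratio, after filter-overlap correction, defined %Activity; red signal alone was normalised to basal cells and zero luminescence.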
PGK inhibitor – qHTS Assay to Find Inhibitors of Phosphoglycerate Kinase; Phosphoglycerate kinase, glycosomal (Trypanosoma brucei brucei), P07378; PGK/GAPDH coupled, Kinase-Glo luminescence, 60 min; Potency, µM (series often up to 57.5 µM), usual class: inhibitors; 0.043% of 380,000 active; AID 602233, 2012; further: nearly all actives have a fitted effect of over 60% in size
Target sequence (P07378 whole entry, looked up): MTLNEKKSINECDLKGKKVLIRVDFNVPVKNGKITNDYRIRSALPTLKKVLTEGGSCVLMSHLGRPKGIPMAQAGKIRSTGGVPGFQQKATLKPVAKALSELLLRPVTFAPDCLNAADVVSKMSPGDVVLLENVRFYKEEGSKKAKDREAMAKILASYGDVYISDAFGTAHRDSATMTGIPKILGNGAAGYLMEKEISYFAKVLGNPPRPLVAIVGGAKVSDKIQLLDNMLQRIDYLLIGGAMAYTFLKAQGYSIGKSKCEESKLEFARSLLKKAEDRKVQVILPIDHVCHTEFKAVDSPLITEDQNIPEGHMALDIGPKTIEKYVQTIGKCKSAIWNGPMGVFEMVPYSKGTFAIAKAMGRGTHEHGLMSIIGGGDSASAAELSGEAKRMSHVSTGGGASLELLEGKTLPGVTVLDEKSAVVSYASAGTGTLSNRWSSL
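Luminescent ATP detection (Kinase-Glo Plus) follows a 60-minute room-temperature incubation, with wells lacking PGK as controls. Buffer: 100 mM TEA (pH 7.6), 5 mM MgCl2, 0.01% Tween-20. Coupling enzyme GAPDH (100 nM final) supplies unstable 1,3-BPG in-well.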
Pin1 inh – qHTS Assay to Find Inhibitors of Pin1 | Potency, µM (doses to about 115 µM), most hits filed as inhibitors | 0.009% of 390,000 active | Pin1 FP peptide displacement, HiFluor488, 10 min | Peptidyl-prolyl cis-trans isomerase NIMA-interacting 1 (Homo sapiens), Q13526; active means well fitted inhibition curve with a large enough effect in the polarisation, with a control signal flat, not every such curve was filed as active; inconclusive means small, poorly fitted or top-dose-only effect, or effect the other way, or a change in a side signal; inactive means no such curve, though single readings can be large or run the other way; the % refers to the polarisation
Target sequence (Q13526 whole entry, looked up): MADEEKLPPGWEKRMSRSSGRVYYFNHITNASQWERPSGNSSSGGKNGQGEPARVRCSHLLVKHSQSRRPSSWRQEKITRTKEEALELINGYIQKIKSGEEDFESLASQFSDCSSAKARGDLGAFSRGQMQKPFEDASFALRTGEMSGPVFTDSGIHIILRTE
Tb PFK inh-1 – qHTS Assay to Find Inhibitors of T. brucei phosphofructokinase; ATP-dependent 6-phosphofructokinase (Trypanosoma brucei brucei), O15648; T. brucei PFK, ADP-Glo luminescence; Potency, µM (series often up to 57.5 µM), most hits filed as inhibitors; 0.17% of 330,000 active; further: nearly all actives have a fitted effect of over 60% in size
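Luminescent ADP detection (ADP-Glo, two-step: ATP depletion then ADP-to-ATP conversion for luciferase) reported PFK activity after 45 min room-temperature reaction of 1.25 nM enzyme with 0.5 mM F6P and 0.1 mM ATP at pH 8.0.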
TbPFK ATP – Tb PFK orthogonal confirmatory assay using ATP depletion (Kinase-Glo Plus) as an alternative measure of Tb PFK activity: Hit Validation; shares compounds with Tb PFK inh-1; Tb PFK enzyme, ATP depletion, Kinase-Glo Plus luminescence; Potency, µM (series often up to 57.5 µM); 47% of 1,100 active; AID 504636, 2011; calls by dose curve; further: nearly all actives have a fitted effect of over 60% in size
Tb PFK inh-2 – Inhibitors of T. brucei phosphofructokinase: Hit Validation; Potency, µM (series often up to 57.5 µM), actives largely listed as inhibitors; purified T. brucei PFK, ADP-Glo luminescence, 45 min; 41% of 1,100 active; shares compounds with Tb PFK inh-1; AID 504637, 2011; further: nearly all actives have a fitted effect of over 60% in size
A number is an active result; i = inactive; ? = inconclusive; nt = no result given. An excerpt weighted towards active compounds, which were near 0.25% of everything screened. Unless noted, the call rests on the fitted dose curve; in most records, active means well fitted curve in the direction sought with a large enough effect; inconclusive means small, poorly fitted or top-dose-only effect, or another doubt; inactive means no such curve, though single readings can be large; an effect the other way counts as inactive or inconclusive.

SMILES	ERG-DNA inh	Chronic BCR inh	PGK inhibitor	Pin1 inh	Tb PFK inh-1	TbPFK ATP	Tb PFK inh-2
O=S(=O)(c1ccc(F)cc1)N1CCN(c2nc(-c3cccs3)nc3cc(Cl)ccc23)CC1	nt	nt	nt	i	nt	nt	nt
Cc1ccc(NS(=O)(=O)c2cc3c(cc2Cl)CCC(=O)N3)cc1Cl	nt	nt	nt	i	nt	nt	nt
O=C(CSc1nnc(C2CC2)n1C1CC1)c1ccc(F)c(F)c1	i	i	i	i	i	nt	nt
Cc1cc(C)cc(NC(=S)Nc2ccc(Cl)c(Cl)c2)c1	i	i	i	i	9.5µM	24µM	?
Cc1c(Cl)cnc(NC(=O)COC(=O)c2ccc3ncsc3c2)c1Cl	i	?	i	i	?	i	?
N#C/C(=C\c1cccc(F)c1)c1nc(-c2cc3ccccc3oc2=O)cs1	i	nt	i	i	nt	nt	nt
CC(C)(C)c1ccc(OCC(=O)Nc2cccc(S(=O)(=O)NC3=NCCCCC3)c2)cc1	?	i	i	?	i	nt	nt
O=c1c2ccccc2sn1-c1ccc(F)cc1	i	?	i	i	3.4µM	i	?
O=C1CCc2cc(S(=O)(=O)Nc3ccc4ccccc4c3)ccc2N1	nt	nt	nt	i	nt	nt	nt
NC(N)=NS(=O)(=O)c1ccc(NC(=S)NC(=O)c2ccccc2)cc1	i	i	i	i	i	nt	nt
Cc1nnc(SCc2ccc(Cl)c(Cl)c2)s1	i	i	i	i	24µM	11µM	13µM
COC(=O)c1c(NC(=O)Cc2cccs2)sc2c1CCCC2	i	i	i	?	?	?	?
O=[N+]([O-])c1ccc(Cc2ccccn2)cc1	i	i	i	i	?	?	?
O=c1[nH]c(=S)n(Cc2ccco2)c(O)c1C=NCc1cccs1	i	i	i	?	?	?	i
C/C=C\C=C/C(=O)Nc1cccc(C2=NOC3(C2)C[C@@H](C(N)=O)N(C(=O)/C=C/C=C\C)C3)c1 (stereo partly specified)	i	i	?	i	5.4µM	?	?
NS(=O)(=O)c1ccc(NC(=O)C2COc3ccccc3O2)cc1 (stereo unspecified)	i	i	i	i	21µM	6.7µM	30µM
Cc1cc(C(=O)COC(=O)c2cc(Cl)c(O)c(Cl)c2)c(C)n1C	i	i	i	?	17µM	?	i
O=[S+]([O-])([O-])c1ccc2c(c1)cc([S+](=O)([O-])[O-])c1nn(-c3ccc(/C=C/c4ccc(-n5nc6c([S+](=O)([O-])[O-])cc7cc([S+](=O)([O-])[O-])ccc7c6n5)cc4[S+](=O)([O-])[O-])c([S+](=O)([O-])[O-])c3)nc12	nt	nt	nt	i	nt	nt	nt
Brc1ccc(-c2csc(N3CCC(c4nn[nH]n4)CC3)n2)cc1	nt	nt	nt	i	nt	nt	nt
CCN1CCN(C(=O)CCN(CC(C)C)c2nc(-c3cccs3)nc3ccccc23)CC1	nt	nt	nt	i	nt	nt	nt
Cc1ccc(-c2nc3cnccn3c2Nc2ccc(C(C)C)cc2)o1	nt	nt	nt	i	nt	nt	nt
CN1C(=O)NC(=O)/C(=C\C=C\c2ccccc2[N+](=O)[O-])C1=O	i	?	i	i	?	i	?
COc1cc2c(cc1OC)CN(C(=O)c1ccc(OC)c([N+](=O)[O-])c1)CC2	i	i	i	i	i	nt	nt
CC1Cc2cc(S(=O)(=O)NCc3ccc(N(C)C)cc3)ccc2N1C(=O)C1CCC1 (stereo unspecified)	i	nt	i	i	nt	nt	nt
CCOC(=O)CN(C(=O)CSc1nnc(CNc2ccc(F)cc2)o1)c1ccccc1	i	i	i	i	24µM	13µM	27µM
SMILES	ERG-DNA inh	Chronic BCR inh	PGK inhibitor	Pin1 inh	Tb PFK inh-1	TbPFK ATP	Tb PFK inh-2
O=C(CCN1CCN(Cc2ccccc2)CC1)NNC(=O)Cc1ccc(Cl)c(Cl)c1	i	i	i	i	17µM	8.5µM	11µM
CCn1c(CCNC(=O)c2ccc(OC)cc2)nnc1SCc1ccc(Cl)c(Cl)c1	i	i	i	i	17µM	12µM	24µM
Cc1cc(C)n2c(=S)[nH]nc2n1	i	i	i	i	?	27µM	?
NC(=O)C1CCN(c2nccc(Cl)n2)CC1	nt	nt	nt	i	nt	nt	nt
O=C(O)c1ccccc1-c1ccccc1C(=O)Nc1ccc2oc(=O)c3ccccc3c2c1	nt	nt	i	nt	nt	nt	nt
Clc1cccc(Cl)c1CNCCCSc1ncccn1	i	i	i	i	i	nt	nt
Cc1cc(CSc2ccccc2)ccc1NC(=O)COc1ccccc1	i	?	i	i	?	?	?
CC(=O)N[C@@H]1c2c(ccc3ccccc23)OC[C@@H]1COC(C)=O	i	i	i	i	?	i	?
CCn1c(C)c(CS(=O)(=O)c2ccccc2)[nH]c1=O	i	?	i	i	?	i	?
COc1ccc(Cn2ncc3c4sc(C)cc4n(C)c3c2=O)cc1F	nt	nt	nt	i	nt	nt	nt
N#CC1=C(N)C(C#N)(C#N)C(c2ccc[nH]2)C2CCCC=C12 (stereo unspecified)	i	i	nt	?	?	i	i
Cc1cc(F)ccc1NCc1ccc([N+](=O)[O-])cc1	i	i	i	i	?	?	?
Cc1nnc(Sc2cc(NCCO)c([N+](=O)[O-])c3nonc23)s1	i	?	i	?	5.4µM	1.3µM	1.5µM
O=C1Nc2ccccc2C(=O)C1(Cl)Cc1ccccc1 (stereo unspecified)	i	i	i	i	?	11µM	13µM
N#Cc1ccc(N2CCN(S(=O)(=O)c3ccc4c(c3)CC(=O)N4)CC2)cc1	nt	nt	nt	i	nt	nt	nt
Clc1ccc(-c2csc(-c3ccno3)n2)cc1	i	?	i	i	i	nt	nt
COc1ccccc1OCC(=O)Nc1ccc(CSc2ccccc2)cc1C	i	i	i	i	i	nt	nt
O=C(O)c1cccc2c1C(=O)c1cc(Br)ccc1S2(=O)=O	i	i	i	i	?	i	?
O=C(Nc1nc(-c2ccccn2)cs1)c1cc2ccccc2o1	i	?	i	i	i	nt	nt

Assay outcomes: PubChem BioAssay, National Center for Advancing Translational Sciences (NCATS)
